# Source: the supplement of paper PMC7156485
# ± gives the standard deviation of the averaged measurements.
# What was measured:
# Details in all cases: concentration: 10 µM; 24 h
# HCC1569 [1] = assay: cell number relative to DMSO (% of DMSO); higher = more cells (less growth inhibition / toxicity)
# How it was run: (§1)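 After 24 h at 37 °C with compounds at 10 µM, in triplicate, HCC1569 and TDF cells were fixed with 3.7% formaldehyde. Immunostaining used a rabbit anti-H1.0 antibody and an AlexaFluor 647 secondary, with DAPI, and six fields per well were imaged at ×10. H1.0 nuclear intensity or cell number is presented as percent of the plate control, from the median of replicates, with HCC1569 values smoothed for positional effects.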
# TDF [2] = assay: as above
# How it was run: as §1
# TDF [3] = assay: H1.0 immunofluorescence intensity relative to DMSO (% of DMSO); higher = stronger H1.0 induction, active = 120 or more
# How it was run: as §1
# HCC1569 [4] = assay: H1.0 immunofluorescence intensity relative to DMSO (% of DMSO); higher = stronger H1.0 induction, active = 140 or more
# How it was run: as §1
# 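Throughout, for H1.0 immunofluorescence intensity relative to DMSO: TDF is a line of transformed human dermal fibroblasts of mesenchymal origin.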
# 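Throughout, for cell number relative to DMSO: TDF denotes transformed human dermal fibroblasts of mesenchymal origin.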
Structure (SMILES),cell number (HCC1569 [1]),cell number (TDF [2]),H1.0 immunofluorescence intensity (TDF [3]),H1.0 immunofluorescence intensity (HCC1569 [4])
CCOC(=O)c1cnc2c(cnn2CC)c1NN=C(C)C [Etazolate],102,108,95.6 (inactive),103 (inactive)
COC(=O)c1ccccc1O [Methyl salicylate],100,104,92.2 (inactive),113 (inactive)
Cc1c2c(c(O)c3c(O)cccc13)C(=O)OC2C1C(O)C(=O)C(C(N)=O)=C(O)C1N(C)C (racemic),93.9,93.1,96.4 (inactive),102 (inactive)
COc1cc2ncnc(Nc3ccc(Cl)cc3F)c2cc1OC.Cl,83.3,102,95.7 (inactive),141 (active)
C[n+]1cc2c3c(ccc2c2ccc4cc5c(cc4c21)OCO5)OCO3 [Sanguinarine],93.5,93.6,98.2 (inactive),114 (inactive)
"C=CC1(C)CCC2C(=CCC3C(C)(C(=O)O)CCCC23C)C1 (stereo not drawn) [(4alpha,13alpha)-pimara-7,15-dien-18-oic acid]",102,101,99 (inactive),86.6 (inactive)
Cc1ccc(-c2c(-c3nn(C)c4ncnc(N5CC[C@H](N6CCCCC6)C5)c34)cnn2C)cc1,99.6,96.4,103 (inactive),99.2 (inactive)
CC(C)c1ccc2c(c1)c(SC(C)(C)C)c(CC(C)(C)C(=O)[O-])n2Cc1ccc(Cl)cc1.[Na+],102,108,91.8 (inactive),91.2 (inactive)
C1COC(NC(C2CC2)C2CC2)=N1.O=P(O)(O)O [Rilmenidine phosphate],101,110,88.5 (inactive),103 (inactive)
Cc1ccc(C)c(OCCCC(C)(C)C(=O)O)c1 [Gemfibrozil],103,99.1,91.8 (inactive),115 (inactive)
"CCCCS(=N)(=O)CCC(N)C(=O)O (racemic) [DL-Buthionine-[S,R]-sulfoximine]",102,102,97.8 (inactive),99.9 (inactive)
NC(=O)c1noc([C@H](CCCC2CCCCC2)CC(=O)NO)n1,73.8,95.6,99.6 (inactive),109 (inactive)
CNC(=O)C1OC(n2cnc3c(NCc4ccc(N)cc4)ncnc32)C(O)C1O (stereo not given),99.9,98.3,93.8 (inactive),90.6 (inactive)
COc1ccc2c(c1)c(CC(=O)OCC(=O)O)c(C)n2C(=O)c1ccc(Cl)cc1 [Acemetacin],96.5,94.4,95.4 (inactive),104 (inactive)
c1coc(CNc2ncnc3nc[nH]c23)c1 [Kinetin],103,112,95.4 (inactive),92.8 (inactive)
CCCCCC(O)C=CC1C=CC(=O)C1CCCCCCC(=O)O (stereo not given) [Prostaglandin A1],97 ± 5.2,98 ± 2.2,93.3 (inactive),93.8 (inactive)
C=C1C(=O)OC2C1CCC(C)=CCCC1(C)OC21 (stereo not given) [Parthenolide],65.2 ± 7.3,50.3 ± 3.6,119 (inactive),149 (active)
COc1cccc(OC)c1OCCNCC1CSc2ccccc2O1.Cl (stereo not given) [Benoxathian hydrochloride],91.4,108,91.8 (inactive),92 (inactive)
CC(C)NCC(O)COc1ccc(CCOCC2CC2)cc1.Cl (stereo not given) [Betaxolol.HCl],103,98,90.4 (inactive),102 (inactive)
CCCCCC=CCC=CCC=CC=CC(O)CCCC(=O)O (stereo not given),97,103,104 (inactive),105 (inactive)
CN1C2CCC1CC(OC(=O)c1c[nH]c3ccccc13)C2 (stereo not given) [Tropisetron],102,92.9,101 (inactive),112 (inactive)
CCCCCCCCC=CCCCCCCCC(=O)O [9(Z)-Octadecenoic acid],104,97.1,97.5 (inactive),103 (inactive)
O=C(NC1CCNCC1)c1[nH]ncc1NC(=O)c1c(Cl)cccc1Cl,53.5,31.9,131 (active),117 (inactive)
CN(C)S(=O)(=O)c1ccc2c(c1)C(=Cc1cc3c([nH]1)CCCC3)C(=O)N2,72.9,48,97.5 (inactive),184 (active)
CCCCS(=O)(=O)N[C@@H](Cc1ccc(OCCCCC2CCNCC2)cc1)C(=O)O.Cl.O,99.8,102,97.7 (inactive),104 (inactive)
